# Experimental data from ChEMBL document CHEMBL3988442, “University of Dundee, Small-Polar-MMV Screening Library” (2021).
# About 900 (1.7%) of roughly 53,000 compounds showed an effect of 50% or more. This is one part of a sample in which strong results are shown more often than they occur.
# System: Mycobacterium tuberculosis
# Experiment: Cornell - Phenotypic assay to identify agents that inhibit growth of Mycobacterium tuberculosis
# Type: functional
# Design: scale not given: direction of the effect not stated beside the values
# Settings: 10 mM as filed; unlikely as a test dose
row,SMILES,Percent Effect
1,Cc1noc(CCCC(=O)Nc2ncccc2Br)n1,-30.93%
2,COCc1noc(-c2ccc(N(C)Cc3ncccc3C)nc2)n1,3.239%
3,O=C(NCCCO)Nc1cnc2cc(Cl)ccc2c1O,81.69%
4,CN(Cc1cccc(F)c1)Cc1nc2c(cnn2C)c(=O)[nH]1,-23.35%
5,CCN(CC(C)C#N)C(=O)CNc1ccc(C(N)=O)c(C)c1 (centres undefined),7.465%
6,OC(CN1CCN(CC2CCCCC2)CC1)c1ccccc1 (centres undefined),2.655%
7,CCCn1cc(C(=O)N2CCCC2(C)c2nc(C)cc(N)n2)cn1 (centres undefined),-4.951%
8,CCCc1noc(CN2CCCC2c2ccsc2)n1 (centres undefined),52.86%
9,Cc1nn(C)cc1-c1cc(C(=O)NCC(C)(C)c2ccc(F)cc2)n[nH]1,61.27%
10,Cc1cc(C(=O)N2CCN(c3ncc4c(n3)CCOC4)CC2)sc1C,45.6%
11,Cc1nn2c(N3CCC(O)CC3)cc(-c3ccccc3)nc2c1C,72.96%
12,CO[C@@H]1CC[C@H]2[C@H]1OCCN2C(=O)COc1ccc(F)cc1,15.86%
13,c1cc(CN2CCCCC2c2ccc(Nc3cnccn3)nc2)ccn1 (centres undefined),73.82%
14,Cn1ccnc1-c1nc(N2CCCCC2)ncc1-c1ccccc1F,56.75%
15,O=C(CNc1ccc(OCC2CCOCC2)cc1)NCc1ccco1,31.46%
16,O=C(CCn1c(=O)oc2ccccc21)NCC(O)c1ccccc1 (centres undefined),-6.039%
17,Oc1ccc(Cl)cc1CNCc1ccccc1Cl,26.21%
18,COc1cc(CNC(=O)c2csc(Br)c2)ccn1,5.577%
19,COc1ccc(S(=O)(=O)N2CCOC(C)(C(N)=O)C2)cc1 (centres undefined),55.81%
20,COc1cc2ncn(Cc3ncc[nH]3)c(=O)c2cc1OC,6.69%
21,COc1cc(NCc2ncc[nH]2)ccc1Br,-5.052%
22,COc1ccc(C2CNCCN2C(=O)c2cccc3cccnc23)cc1 (centres undefined),-23.3%
23,Clc1ccc(C2(CNC3=NCCN3)CC2)cc1.I,-15.81%
24,Cc1cc2c(=O)n3c(nc2s1)CCN(Cc1cnn(C)c1C)CC3.Cl,-41.11%
25,Cn1cc(-c2cnc(N3CCOCC3)nc2)cc1C(=O)O,44.3%
26,CCOc1cccc(COC(=O)c2ccc(Cl)cn2)n1,25.49%

row,SMILES,Percent Effect
1,NCCc1cccc(CN2CCN(c3ccccc3)C(=O)C2)c1,-23.11%
2,CCCc1nc2c(c(C)c(C)n2Cc2cccnc2)c(N)c1CC,0.8008%
3,COCc1nn(Cc2ccc(Br)s2)c(=O)o1,6.613%
4,CS(=O)(=O)N1CC[C@]2(O)CCN(CCCC(=O)c3ccccc3)C[C@@H]2C1,2.425%
5,O=C(O)C(F)(F)F.O=C([C@H]1C[C@H]2OCC[C@H]2N(Cc2ccccn2)C1)N1CCCCO1,-19.88%
6,O=C(c1cc(F)ccc1O)N1CCN(C2CCOCC2)CC1,23.2%
7,O=C(Cc1cccnc1)N1CC(Cc2nccc3cc[nH]c23)C1,4.598%
8,O=C(CNC1(c2ccc(Cl)cc2)CCOCC1)NC1CCCC1,28.07%
9,Cc1ccc(CNC(C)(C)c2noc(C(C)(C)C)n2)o1,-0.4607%
10,O=C(NCC[S+]([O-])c1ccccc1)c1ccc2[nH]c(=O)[nH]c2c1 (centres undefined),15.24%
11,CCOC1CC2(CCN(c3cnccn3)CC2)c2ccccc21 (centres undefined),32.32%
12,CC(C)CC(=O)Nc1ccc(Oc2ccsc2C(=O)O)cc1,38.91%
13,O=C(CCc1nnc(-c2ccsc2)o1)NCC1CCN(C2CC2)C1 (centres undefined),-9.076%
14,Cl.O=C(NCCn1nc(C2CCNC2)c2cccnc21)c1ccccc1 (centres undefined),-53.35%
15,Cc1cnn(C2CCCN(C(=O)c3ccc(O)nc3)C2)c1 (centres undefined),-59.29%
16,CCOCC(=O)N1CCc2nc(C)nc(NC(C)C)c2CC1,-12.05%
17,CCNC(=O)N1CCC(=Cc2ccccc2)CC1,31.8%
18,COC(=O)c1ccn(CC(=O)Nc2nn(CC3CC3)c3ccccc23)n1,50.91%
19,Cc1cc(C2CCCCN2C(=O)c2ccsc2)nc2nccn12 (centres undefined),-13.93%
20,Fc1ccc(C(NCc2nnc(-c3ccco3)o2)C2CCC2)cc1 (centres undefined),56.57%
21,Cc1nn(C)c(C)c1CCn1cncc1-c1ccc2c(c1)CC(C)N2C.Cl (centres undefined),64.61%
22,O=C(CCc1cc2n(n1)CCCNC2)NCCS(=O)(=O)N1CCCC1,-51.2%
23,COCC1c2nnn(CC3CC3)c2CCN1Cc1ccncc1.O=C(O)C(F)(F)F.O=C(O)C(F)(F)F (centres undefined),18.59%
24,Cc1cc(=O)[nH]c(NC2CCN(S(=O)(=O)c3ccccc3)CC2)n1,26.85%
25,CC1CCC(NS(=O)(=O)CC(=O)Nc2ccc(N3CCCC3)cn2)CC1 (centres undefined),-5.738%
26,O=C(Cn1ccc2c(Cl)cccc21)Nc1nc[nH]n1,5.076%

row,SMILES,Percent Effect
1,O=S(=O)(NCCCn1cncn1)c1ccc2c(c1)CCC2,-2.394%
2,Cc1nc(C)c(C(=O)N2CCc3nnc(C4CCCCN4C)n3CC2)s1 (centres undefined),54.31%
3,Cc1ccc([C@]2(O)CC[C@H]3CN(Cc4cccc(Cl)c4Cl)C[C@H]32)nc1.O=C(O)CC(O)(CC(=O)O)C(=O)O,69.29%
4,O=C(O)c1ccccc1-c1ccc(CN2CC(c3ccncn3)C2)o1,60.18%
5,CS(=O)(=O)NCCNCc1ccc(Br)s1.Cl,-4.859%
6,COc1c(C2CCCN2Cc2nc(C3CC3)no2)c(C)nn1C (centres undefined),-19.26%
7,CCCSc1nc(O)c(CC)c(=O)n1-c1ccccc1,98.89%
8,CC(C)c1cc(C(=O)N[C@@H]2CC[C@@H](Oc3ccccc3)[C@@H]2O)on1,75.51%
9,FC(F)(F)c1cc(C2CCN(c3cnccn3)CC2)n2ccnc2n1,47.21%
10,CC(=O)N1CCCC1c1cccc(Oc2ccccc2F)n1 (centres undefined),16.34%
11,CCCS(=O)(=O)N1CCN(Cc2ccco2)CC1.O=C(O)C(=O)O,-8.655%
12,CCCN1CCCn2nc(CNS(=O)(=O)c3cccc(F)c3)cc2C1,-34.67%
13,COc1cccc(Nc2nc(-c3ccncc3)nc3c2CNCC3)c1.Cl,-3.556%
14,CC(=O)c1cccc(NC(=O)Cn2nc(-c3cccs3)oc2=O)c1,-19.71%
15,Cc1cccnc1CN(C)C(C(=O)O)c1ccc(-n2cccn2)cc1 (centres undefined),103.2%
16,COc1ccccc1N1CCC(CNCc2cccc(C#N)c2)C1 (centres undefined),33.02%
17,O=C(O)c1cc(/C=C/c2ccc3ccccc3c2)ncn1,74.73%
18,CC(C)COC(=O)N1CC(=O)N(Cc2ccc(Cl)cc2)CC(O)C1 (centres undefined),-5.11%
19,O=C(COc1ccccc1)N1CCCC1c1ccc[nH]1 (centres undefined),85.82%
20,Cc1ncccc1-c1cc2cccnc2n1CCCNC(=O)C1CC1.Cl,15.61%
21,O=C(Nc1cnn(-c2ccccc2Cl)c1)N[C@@H]1C=C[C@H](CO)C1,52.75%
22,Cc1noc(C)c1CCC(=O)Nc1ccn(C)n1,-3.564%
23,CC(Nc1ccc(Br)cc1)c1nc(C2CC2)no1 (centres undefined),54.33%
24,Cc1nc(C)c(C(C)NCc2c(C(C)C)nn(C)c2N(C)C)s1 (centres undefined),21.22%
25,CN(CCNC(=O)c1cnc(-c2ccccc2)nc1)S(C)(=O)=O,-18.18%
26,Cc1nc(CCNC2CCN(Cc3ccccc3)C2)sc1C (centres undefined),2.096%

row,SMILES,Percent Effect
1,c1ccc2ncc(CC3CCNC3)cc2c1 (centres undefined),-46.09%
2,Fc1cccc(Cl)c1CNCCOc1ccccn1,41.65%
3,Cc1cc(C)n(CC2CN(CC(=O)NC3CCCC3)CCO2)n1 (centres undefined),-7.412%
4,CCOCC1CN(Cc2ccncc2)Cc2nn(C)cc21.O=C(O)C(F)(F)F.O=C(O)C(F)(F)F (centres undefined),12.3%
5,Cc1n[nH]c(C)c1S(=O)(=O)N1CCC(Oc2cnccn2)CC1,6.999%
6,COc1ccc([C@@H]2CN(Cc3ccncc3)C[C@H]2c2cc[nH]n2)cc1.O=C(O)CC(O)(CC(=O)O)C(=O)O,34.94%
7,Cc1ccc(C(=O)NS(=O)(=O)c2ccc3c(c2)OCCCO3)o1,-1.542%
8,COc1ccc(N(C(=O)c2ccccn2)C(C)C)cc1F,9.62%
9,COc1cccc(CCC2CCCN(C(=O)c3ccccn3)C2)c1 (centres undefined),5.867%
10,O=C(CCc1cccc(F)c1F)N1CCCC(n2cncn2)C1 (centres undefined),5.232%
11,CCn1cc(NC(=O)CN2C(=O)CC(C)(C)c3ccccc32)cn1,23.89%
12,Cc1csc(N2CCCN(C(=O)c3csc(C)n3)CC2)n1,20.78%
13,CCc1c(C)sc2c1c(N)nc(=O)n2CCN1CCCCC1,22.93%
14,CSc1ccc(C)c(C(=O)Nc2c(C(N)=O)n[nH]c2C)c1,-17.81%
15,O=S(=O)(Nc1cnc(N2CCOCC2)nc1)c1cccc(F)c1,17.36%
16,COCC(O)CN1CCC(=O)N(CC=C(C)C)Cc2ccccc21 (centres undefined),-1.382%
17,Cc1cccc(Nc2ccc(C3CCN(Cc4ncc[nH]4)CC3)nc2)n1,12.85%
18,CCc1nn(-c2cc(Oc3cccc(C)c3)nc(C)n2)c(N)c1C#N,11.01%
19,Cc1cc(Nc2ccc(F)cn2)cc(C2CCN(Cc3ncc[nH]3)C2)n1 (centres undefined),67.32%
20,CC1CN(c2ccc(CNC(=O)NCCO)cn2)CCO1 (centres undefined),2.175%
21,COc1ccc(OCc2cc(C(=O)N3C[C@@H](C)O[C@@H](C)C3)n[nH]2)c(Cl)c1,4.963%
22,CCCNC(=O)NC(=O)CNC(C)(C)c1ccc2c(c1)OCCO2,101.9%
23,O=C1CC[C@@H](CN(Cc2ccncc2)Cc2nc(-c3cccs3)no2)N1,-23.52%
24,O=C(c1ccco1)N1CCO[C@@H]2CN(c3ccccc3)CC[C@@H]2C1,17.14%
25,Cn1ccc2c(-c3cc(N4CCCCC4)ncn3)ccnc21,-7.071%
26,c1cncc(-c2nc3c(c(NCC4(c5ccncc5)CC4)n2)CCC3)c1,21.3%
